Measurements: PubChem BioAssay (NCATS)
Active and inactive are the calls of the source. The call rests on the fitted dose curve.

Test: Cell Proliferation Assay Versus the ED40515 IL2 Independent ATL cell lines (AID 1053194)
Conditions: ED40515 IL2-independent ATL cells
From the text: Adult T-cell leukemia (ATL) develops in individuals infected with human T-cell lymphotropic virus-1 (HTLV-1). Clinically, ATL is subclassified into four subtypes: smoldering, chronic, lymphomatous, and acute. Two autocrine loops (IL-2/IL-2Ralpha and IL-15/IL-15Ralpha) and one paracrine stimulation loop that involves IL-9 expression by ATL cells and IL-9Ralpha expression on monocytes are required to maintain viability and proliferation in the smoldering and chronic forms of the disease. These assays examined the differential response profiles for the MIPE library of approved and investigational drugs versus an IL2 dependent and independent matched ATL cell line, with the current submission examining the differential response profiles for drugs on an IL2 independent matched ATL cell line
Plate log growing ED40515 -IL2 cells: 1000cells/ well in 5uL phenol red free RPMI +5% FBS +1x p/s, Glutamine using 1536 well white griener tissue culture plates and multidrop cassette acoustic dispensing Columns 1 and 3 DMSO Columns 2 and 4, 9.2 uM Bortezomib Incubate 48 hours for celltiter glo 37C with 5%CO2 and 95% humidity with low evaporation lids Dispense 3 uL per well of cell titer glo with multidrop Incubate for 15 minutes at RT Read on VL/2 using Luminesence Wheel (Filter A)
For `CO[C@@H](C(=O)N1Cc2[nH]nc(NC(=O)c3ccc(N4CCN(C)CC4)cc3)c2C1)c1ccccc1`, the Potency was 7.43 µM (active).
For `C[C@]12CCC(=O)C(O)=C1CC[C@@H]1[C@@H]2CC[C@]2(C)C(=O)CC[C@@H]12`, the Potency was 26.4 µM (active).
In the case of `CC(O)(CS(=O)(=O)c1ccc(F)cc1)C(=O)Nc1ccc(C#N)c(C(F)(F)F)c1` (stereo not drawn), the Potency is reported as 18.7 µM (active).
With `COC1(CS(=O)c2ccccc2)CCN(CCc2c[nH]c3ccc(F)cc23)CC1` (stereo not drawn) the Potency was 23.5 µM (active).
In the case of `COC[C@H]1OC(=O)c2coc3c2[C@@]1(C)C1=C(C3=O)C2CCC(=O)[C@@]2(C)C[C@H]1OC(C)=O` (stereo partly drawn), the Potency is reported as 14.8 µM (active).
With `Cc1cc(SCc2sc(-c3ccc(C(F)(F)F)c(F)c3)nc2C)ccc1OCC(=O)O` the Potency was 26.4 µM (active).
In the case of `Cc1sc2c(c1C)C(c1ccc(Cl)cc1)=N[C@@H](CC(=O)OC(C)(C)C)c1nnc(C)n1-2`, the Potency is reported as 0.0833 µM (active).
With `Cn1cc(C2=C(c3cn(C4CCN(Cc5ccccn5)CC4)c4ccccc34)C(=O)NC2=O)c2ccccc21` the Potency was 13.2 µM (active).
For `CNC(=O)N1N=C(c2ccc(N)cc2)c2cc3c(cc2CC1C)OCO3` (stereo not drawn), the Potency was 2.96 µM (active).
In the case of `CS(=O)c1ccc(-c2nc(-c3ccc(F)cc3)c(-c3ccncc3)[nH]2)cc1` (stereo not drawn), the Potency is reported as 29.6 µM (active).
For `Cn1c(CCCC(=O)O)nc2cc(N(CCCl)CCCl)ccc21`, the Potency was 18.7 µM (active).
For `CN(C)CCN(C)CCc1ccc(Cl)c(Cl)c1`, the Potency was 16.6 µM (active).
For `O=C(O)C(=O)c1cn(Cc2ccccc2)c2ccc(-c3ccc(OC(F)(F)F)cc3)cc12`, the Potency was 20.9 µM (active).
